The campaign covered roughly 3,200 compounds. About 300 (9.4%) showed activity. The list comes from a sample in which actives are over-represented; it also holds similar structures and randomly drawn compounds.
Test system: A673/TR/shEF
Assay: cell viability (LOESS-normalised, relative to median of negative controls) (log2 ratio); higher = more viable cells (less compound effect), active = hit call of the paper (over 3 MAD below the median)
Details: treatment time: 72 h
Procedure, shortened: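 Doxycycline, present or absent from 24 h before compounds, was used to induce EWS-FLI1 shRNA knockdown in A673/TR/shEF Ewing sarcoma cells at 1,500 per well in 384-well plates. Cells then received library compounds at two or more concentrations, or DMSO controls, for three days. Viability was measured by CellTiter-Glo luminescence on an Envision reader, and per-plate LOESS correction, division by the negative-control median and log2 transformation followed.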

[1] = 0.25 µM, library screen: screen1, EWS-FLI1 expression: high (no doxycycline)
[2] = 0.25 µM, library screen: screen1, EWS-FLI1 expression: low (doxycycline-induced shRNA knockdown)
[3] = 2.5 µM, library screen: screen1, EWS-FLI1 expression: high (no doxycycline)
[4] = 2.5 µM, library screen: screen1, EWS-FLI1 expression: low (doxycycline-induced shRNA knockdown)
[5] = 0.025 µM, library screen: screen1, EWS-FLI1 expression: high (no doxycycline)
[6] = 0.025 µM, library screen: screen1, EWS-FLI1 expression: low (doxycycline-induced shRNA knockdown)
[7] = 25 µM, library screen: screen1, EWS-FLI1 expression: high (no doxycycline)
[8] = 25 µM, library screen: screen1, EWS-FLI1 expression: low (doxycycline-induced shRNA knockdown)

Measured: cell viability (log2)

CCCCOCCOC(=O)CCCOc1ccc(Cl)cc1Cl
inactive: [1] 0.0256 | [2] 0.038 | [3] 0.0946 | [4] 0.127

Cn1cc(C2=C(c3ccc(Cl)cc3Cl)C(=O)NC2=O)c2ccccc21
inactive: 0.103 µM, library screen: screen3, EWS-FLI1 expression: high (no doxycycline) 0.039 | 0.103 µM, library screen: screen3, EWS-FLI1 expression: low (doxycycline-induced shRNA knockdown) 0.0193 | 0.308 µM, library screen: screen3, EWS-FLI1 expression: high (no doxycycline) 0.0253 | 0.308 µM, library screen: screen3, EWS-FLI1 expression: low (doxycycline-induced shRNA knockdown) 0.0244 | 0.926 µM, library screen: screen3, EWS-FLI1 expression: high (no doxycycline) 0.0632 | 0.926 µM, library screen: screen3, EWS-FLI1 expression: low (doxycycline-induced shRNA knockdown) 0.00111 | 2.8 µM, library screen: screen3, EWS-FLI1 expression: high (no doxycycline) 0.0516 | 2.8 µM, library screen: screen3, EWS-FLI1 expression: low (doxycycline-induced shRNA knockdown) -0.00589 | 8.3 µM, library screen: screen3, EWS-FLI1 expression: high (no doxycycline) 0.0741 | 8.3 µM, library screen: screen3, EWS-FLI1 expression: low (doxycycline-induced shRNA knockdown) 0.0603 | 25 µM, library screen: screen3, EWS-FLI1 expression: high (no doxycycline) 0.04 | 25 µM, library screen: screen3, EWS-FLI1 expression: low (doxycycline-induced shRNA knockdown) 0.0754

Cn1cc(C2=C(c3cn(CCCSC(=N)N)c4ccccc34)C(=O)NC2=O)c2ccccc21
inactive: [5] 0.0502 | [6] 0.0613 | [1] -0.0731 | [2] 0.0259
active: [3] -1.27 | [4] -0.615 | [7] -4.25 | [8] -2.05

CN(C)CCCn1cc(C2=C(c3c[nH]c4ccccc34)C(=O)NC2=O)c2ccccc21
inactive: [5] 0.176 | [6] 0.147 | [1] 0.197 | [2] 0.193 | [8] 0.0609
active: [3] -0.136 | [7] -0.422
0.291: [4]

O=C(Nc1c(-c2ccccc2)nc2ccc(Cl)cn12)c1ccc(F)cc1
inactive: [1] 0.0947 | [2] 0.0794 | [3] 0.184 | [4] -0.0685

NCC1OC(OC2C(N)CC(N)C(OC3OC(CO)C(O)C(N)C3O)C2O)C(O)C(O)C1O (centres undefined)
inactive: [1] 0.121 | [2] -0.0254 | [3] 0.206 | [4] 0.0929

COC(=O)c1c(C)c2c(c(C)c1OC(C)=O)OC(=O)c1c(C)c(Cl)c(O)c(Cl)c1O2
inactive: [1] 0.0664 | [2] 0.0141 | [3] 0.0918 | [4] 0.03

C[C@@H]1[C@H]2[C@H](O[C@@H]3O[C@H](CO)[C@@H](O)[C@H](O)[C@H]3O)OC=C(C(=O)O)[C@H]2C[C@@H]1O
inactive: [1] 0.0698 | [2] 0.0626 | [3] 0.106 | [4] -0.0365

COCc1cc(O)c(O)c(O)c1-c1c(COC)cc(O)c(O)c1O
active: [7] -4.25 | [8] -2.42
inactive: [5] 0.13 | [6] 0.0379 | [1] 0.161 | [2] -0.00717 | [3] -0.00977 | [4] 0.159

COc1c(O)cc(O)cc1O
inactive: [1] 0.0746 | [2] 0.0275 | [3] 0.127 | [4] 0.0739

COc1cc(O)c(C)c(O)c1
inactive: [1] 0.0455 | [2] 0.156 | [3] 0.0996 | [4] 0.176

Source: the supplement of paper PMC6089552
